Laboratory results published in PubChem BioAssay AID1159580 (chemical genetic matrix, 2015).
Several values for one entry are separate records, joined by “and”; a condition that tells them apart may be missing. Equal entries are not always repeated. Hit rate of the full screen: of about 5,500 compounds, about 2,000 (36%) were called active. About 18% were inconclusive and are not listed. Cut-off read from the data, not from the text of the source: active = normalized growth mostly below about 0.91 (no sharp cut-off); inconclusive = no clear call, values can overlap the other calls; inactive = mostly above about 0.92. This is one part of the list.

Assay: chemical genetic growth profiling, strain panel (AID 1159580);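 note: tested at 20 µM; growth read once vehicle control cultures reached saturation at 30 °C; 1 = growth at the plate median or of vehicle wells; lower values mean less growth of the strain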
Conditions: S. cerevisiae deletion strains, growth OD

Measured: normalized growth

CN1CCN(CCC=C2c3ccccc3Sc3ccc(S(=O)(=O)N(C)C)cc32)CC1
active: locus YAL026C, strain drs2, stronger effect = lower value 0.767 | locus YDR137W, strain rgp1, stronger effect = lower value 1.23 [resistant] | locus YDR318W, strain mcm21, stronger effect = lower value 0.911 | locus YDR388W, stronger effect = lower value 0.922 | locus YDR392W, strain spt3, stronger effect = lower value 0.456 | locus YER155C, strain BEM2 (second series), stronger effect = lower value 0.681 | locus YGL253W, strain hxk2, stronger effect = lower value 0.889 | locus YGR252W, strain gcn5, stronger effect = lower value 0.711 | locus YHR142W, strain chs7, stronger effect = lower value 0.86
inactive: locus YAL013W, strain DEP1, stronger effect = lower value 1.01 | locus YAL021C, strain ccr4, stronger effect = lower value 0.987 | locus YAL030W, strain snc1, stronger effect = lower value 0.991 | locus YBL061C, strain skt5, stronger effect = lower value 0.973 | locus YBR009C, strain hhf1, stronger effect = lower value 0.931 | locus YBR021W, strain FUR4, stronger effect = lower value 0.978 | locus YBR023C, strain chs3, stronger effect = lower value 0.919 | locus YBR171W, strain sec66, stronger effect = lower value 1.01 | locus YBR229C, strain ROT2, stronger effect = lower value 1.01 | locus YBR231C, strain swc5, stronger effect = lower value 0.945 | locus YBR279W, strain paf1, stronger effect = lower value 0.964 | locus YCL011C, strain gbp2, stronger effect = lower value 1.01 | locus YCL016C, strain dcc1, stronger effect = lower value 0.971 | locus YCL029C, strain bik1, stronger effect = lower value 0.978 | locus YCL061C, strain MRC1, stronger effect = lower value 0.953 | locus YCL069W, strain vba3, stronger effect = lower value 0.971 | locus YCR088W, strain abp1, stronger effect = lower value 1.01 | locus YDL005C, strain med2, stronger effect = lower value 0.996 | locus YDL035C, strain GPR1, stronger effect = lower value 1 | locus YDL040C, strain nat1, stronger effect = lower value 0.993 | locus YDL074C, strain BRE1, stronger effect = lower value 0.989 | locus YDL101C, strain DUN1, stronger effect = lower value 1 | locus YDL134C, strain PPH21, stronger effect = lower value 1 | locus YDL185W, strain tfp1, stronger effect = lower value 0.989 | locus YDL192W, strain arf1, stronger effect = lower value 0.991 | locus YDR001C, strain nth1, stronger effect = lower value 1.01 | locus YDR069C, strain doa4, stronger effect = lower value 1 | locus YDR101C, strain arx1, stronger effect = lower value 0.95 | locus YDR150W, strain NUM1, stronger effect = lower value 1.02 | locus YDR159W, strain sac3, stronger effect = lower value 0.936 | locus YDR162C, strain NBP2, stronger effect = lower value 1 | locus YDR195W, strain ref2 1.1 | locus YDR297W, strain sur2, stronger effect = lower value 0.975 | locus YDR334W, strain swr1, stronger effect = lower value 1.01 | locus YDR335W, strain msn5, stronger effect = lower value 0.953 | locus YDR502C, strain sam2, stronger effect = lower value 0.931 | locus YEL003W, strain gim4, stronger effect = lower value 1.01 | locus YEL037C, strain rad23, stronger effect = lower value 1 | locus YEL061C, strain CIN8 (second series), stronger effect = lower value 0.998 | locus YEL061C, strain CIN8, stronger effect = lower value 1.02 | locus YER015W, strain faa2, stronger effect = lower value 0.985 | locus YER016W, strain bim1, stronger effect = lower value 0.992 | locus YER110C, stronger effect = lower value 0.977 | locus YER111C, strain swi4, stronger effect = lower value 0.988 | locus YER155C, strain BEM2, stronger effect = lower value 0.999 | locus YER167W, strain BCK2, stronger effect = lower value 1 | locus YFR010W, strain ubp6, stronger effect = lower value 0.965 | locus YGL078C, strain dbp3, stronger effect = lower value 0.996 | locus YGL086W, strain mad1, stronger effect = lower value 0.946 | locus YGL167C, strain pmr1, stronger effect = lower value 1.01 | locus YGL173C, strain kem1, stronger effect = lower value 0.969 | locus YGL227W, strain vid30, stronger effect = lower value 1.02 | locus YGL240W, strain doc1, stronger effect = lower value 0.921 | locus YGL248W, strain PDE1, stronger effect = lower value 1 | locus YGR135W, strain pre9, stronger effect = lower value 0.904 | locus YHR013C, strain ard1, stronger effect = lower value 0.944 | locus YHR027C, strain rpn1, stronger effect = lower value 0.99 | locus YHR030C, strain SLT2, stronger effect = lower value 1.01 and 0.981 | locus YHR079C, strain IRE1 (second series), stronger effect = lower value 0.933 | locus YHR079C, strain IRE1, stronger effect = lower value 0.98 | locus YHR094C, strain hxt1, stronger effect = lower value 0.972 | locus YHR129C, strain ARP1, stronger effect = lower value 1.01 | locus YHR200W, strain rpn10, stronger effect = lower value 0.96 | locus YIL066C, strain RNR3, stronger effect = lower value 1.01 | locus YIL073C, strain SPO22, stronger effect = lower value 1.02 | locus YIL125W, strain kgd1, stronger effect = lower value 0.997 | locus YIR030C, strain dcg1, stronger effect = lower value 0.98 | locus YJL092W, strain hpr5, stronger effect = lower value 0.977 | locus YJL095W, strain BCK1 (second series), stronger effect = lower value 0.973 | locus YJL095W, strain BCK1, stronger effect = lower value 0.992 and 0.978 | locus YJL115W, strain asf1, stronger effect = lower value 1 | locus YJL129C, strain trk1, stronger effect = lower value 1.03 | locus YJL134W, strain LCB3, stronger effect = lower value 1.01 | locus YJL154C, strain vps35, stronger effect = lower value 1.01 | locus YJL164C, strain tpk1, stronger effect = lower value 0.972 | locus YJL166W, strain qcr8, stronger effect = lower value 0.979 | locus YJL168C, strain set2, stronger effect = lower value 0.971 | locus YJL187C, strain SWE1 (second series), stronger effect = lower value 1.01 | locus YJL187C, strain SWE1, stronger effect = lower value 0.994
